In PubChem BioAssay (NCI) one finds growth data, which are given here for 11 molecules.

Common to all, as to assay: NCI-60 one-dose screen, 48 h (100 = growth as untreated, 0 = no growth, -100 = all killed)
The subject of one assay is HCT-15 colon. Conditions: 10 µM unless noted.
For a further assay, the system named is HT29 colon. Conditions: 10 µM unless noted.
A further assay concerns SNB-75 CNS. Conditions: 10 µM unless noted.
The next assay relates to SNB-19 CNS. The settings on record: 10 µM unless noted.
Another assay deals with U251 CNS. The settings on record: 10 µM unless noted.
The subject of the next assay is PC-3 prostate. Conditions: 10 µM unless noted.
Another assay deals with SK-MEL-5 melanoma. Conditions: 10 µM unless noted.
A further assay concerns UACC-62 melanoma. Conditions: 10 µM unless noted.
Another assay has as its system SK-MEL-28 melanoma. Conditions: 10 µM unless noted.
For the next assay, the system named is SK-MEL-2 melanoma. The settings on record: 10 µM unless noted.
The next assay concerns SN12C renal. Conditions: 10 µM unless noted.
The next assay relates to TK-10 renal. The settings on record: 10 µM unless noted.
Another assay relates to CAKI-1 renal. Conditions: 10 µM unless noted.
A further assay concerns CCRF-CEM leukemia. The settings on record: 10 µM.
Another assay concerns MOLT-4 leukemia. The settings on record: 10 µM unless noted.
For the next assay, the system named is UO-31 renal. The settings on record: 10 µM unless noted.
The subject of the next assay is A498 renal. Conditions: 10 µM unless noted.
In a further assay the test system is EKVX NSCLC. Conditions: 10 µM.
The subject of another assay is ACHN renal. Conditions: 10 µM unless noted.
Another assay has as its system LOX IMVI melanoma. Conditions: 10 µM unless noted.

Values joined by “and” are separate entries in the source; they are usually repeats but may differ in a detail not shown here. Equal entries are not always repeated. About 83,000 compounds went through this panel and 20% of them were active in at least one assay; those are over-represented in the sample as a whole.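 Step 1: grow cells in 96-well plates. Step 2: add test compound at a single concentration. Step 3: incubate 48 h. Step 4: record percent growth.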 Active and inactive are the calls of the source. How the source made its calls: active means growth percent below 10; inactive means the rest. Where a SMILES comes first, the peptide text is derived from it.

Consider `NC(Cc1ccccc1)C(=O)NC(Cc1ccccc1)C(=O)O` (stereo not drawn) (H-Phe-Phe-OH; configuration not given here), for which the growth in the assay on HCT-15 colon was 106% (inactive) and 98.3% (inactive); with HT29 colon it was 101% (inactive) and 104% (inactive); with SNB-75 CNS, 88.1% (inactive) and 93.5% (inactive); in the assay with SNB-19 CNS it was 94.5% (inactive) and 100% (inactive); in the assay with U251 CNS, 99% (inactive) and 94% (inactive); in the assay on PC-3 prostate it was 95.2% (inactive) and 90.6% (inactive). For the same molecule, the growth with SK-MEL-5 melanoma is 100% (inactive) and 94.8% (inactive); in the assay with UACC-62 melanoma, 104% (inactive); in the assay with SK-MEL-28 melanoma it was 103% (inactive) and 105% (inactive); in the assay with SK-MEL-2 melanoma it was 99.1% (inactive) and 104% (inactive); in the assay on SN12C renal it was 103% (inactive) and 101% (inactive); with TK-10 renal it was 105% (inactive). The growth in the assay on CAKI-1 renal is 106% (inactive) and 97.1% (inactive); in the assay with CCRF-CEM leukemia, 118% (inactive) and 98.4% (inactive); in the assay with MOLT-4 leukemia it was 100% (inactive) and 101% (inactive).

For the molecule `CCCCOc1ccc(Nc2cc(Cl)ccc2C(=O)O)cn1`, the growth in the assay on HCT-15 colon was 104% (inactive) and 89.1% (inactive); in the assay with HT29 colon it was 115% (inactive); with SNB-75 CNS, 98.7% (inactive) and 115% (inactive); with SNB-19 CNS, 96.6% (inactive) and 106% (inactive); in the assay with U251 CNS, 98.1% (inactive) and 96.9% (inactive); in the assay on PC-3 prostate, 93.6% (inactive). Also, the growth was 99.4% (inactive) and 102% (inactive) with SK-MEL-5 melanoma; 97.9% (inactive) and 98.1% (inactive) in the assay on UACC-62 melanoma; 122% (inactive) and 113% (inactive) in the assay on SK-MEL-28 melanoma; 79.3% (inactive) and 112% (inactive) in the assay with SK-MEL-2 melanoma; 94.2% (inactive) and 104% (inactive) in the assay on SN12C renal; 6.77% (active) and 86.2% (inactive) in the assay with UO-31 renal. Moreover, the growth is 112% (inactive) and 121% (inactive) in the assay on TK-10 renal; 97.7% (inactive) and 94.4% (inactive) with CAKI-1 renal; 102% (inactive) in the assay on A498 renal; 82.3% (inactive) and 95% (inactive) in the assay with CCRF-CEM leukemia; 94.6% (inactive) and 108% (inactive) with MOLT-4 leukemia.

On to `Cn1cnc([N+](=O)[O-])c1Sc1ncn[nH]1`, for which the growth was 107% (inactive) with HCT-15 colon; 104% (inactive) with HT29 colon; 85.6% (inactive) in the assay on SNB-75 CNS; 111% (inactive) with SNB-19 CNS; 108% (inactive) in the assay with U251 CNS; 104% (inactive) in the assay with SK-MEL-5 melanoma. For the same molecule, the growth was 108% (inactive) in the assay on UACC-62 melanoma; 104% (inactive) in the assay with SK-MEL-28 melanoma; 101% (inactive) with EKVX NSCLC; 101% (inactive) in the assay with SN12C renal; 106% (inactive) with TK-10 renal; 68.4% (inactive) in the assay with CAKI-1 renal. For the same molecule, the growth was 117% (inactive) in the assay on A498 renal and 121% (inactive) in the assay on MOLT-4 leukemia.

Regarding `c1ccc(CNCCNCc2ccccc2)cc1`, the growth with HCT-15 colon is 101% (inactive); with HT29 colon, 108% (inactive); in the assay with SNB-75 CNS it was 86.7% (inactive); in the assay with SNB-19 CNS it was 107% (inactive); in the assay on U251 CNS, 96% (inactive); in the assay on PC-3 prostate, 92.4% (inactive). Also, the growth was 107% (inactive) with SK-MEL-5 melanoma; 105% (inactive) in the assay on UACC-62 melanoma; 108% (inactive) in the assay with SK-MEL-28 melanoma; 102% (inactive) in the assay with SK-MEL-2 melanoma; 105% (inactive) in the assay with SN12C renal; 79.4% (inactive) with UO-31 renal. In addition, the growth with TK-10 renal was 119% (inactive); in the assay with CAKI-1 renal, 98.5% (inactive); with CCRF-CEM leukemia, 92.6% (inactive); with MOLT-4 leukemia it was 105% (inactive).

For the molecule `O=C1c2c(O)ccc(O)c2C(=O)c2c(NCCNCCO)ccc(NCCNCCO)c21`, the growth was -14.2% (active) and 3.08% (active) with HCT-15 colon; -59.8% (active) and -43.2% (active) in the assay with HT29 colon; -90.4% (active) in the assay on SNB-75 CNS; -40.6% (active) and -58.3% (active) in the assay with SNB-19 CNS; -67% (active) and -99.7% (active) in the assay on U251 CNS; -28% (active) and -55.3% (active) in the assay on PC-3 prostate. Also, the growth was -100% (active) with SK-MEL-5 melanoma; -91.9% (active) and -86.7% (active) in the assay on UACC-62 melanoma; -87.6% (active) and -70.5% (active) with SK-MEL-2 melanoma; -45.7% (active) and -49.7% (active) in the assay with SN12C renal; -35% (active) and -7% (active) in the assay with TK-10 renal; -52.9% (active) and -45.2% (active) with ACHN renal. Moreover, the growth in the assay with CAKI-1 renal is -17.2% (active) and -31% (active); in the assay with A498 renal it was -80.1% (active); in the assay on CCRF-CEM leukemia, -24.9% (active) and -30.9% (active); in the assay on MOLT-4 leukemia it was 2.98% (active) and -18.1% (active).

On to `COc1ccc(C(=O)CC(c2ccccc2)C(C#N)c2ccccc2)cc1` (configuration not stated), for which the growth with HCT-15 colon is 96.5% (inactive); in the assay on HT29 colon, 82.3% (inactive); with SNB-75 CNS, 83.8% (inactive); in the assay on SNB-19 CNS it was 92.4% (inactive); in the assay on U251 CNS it was 83.2% (inactive); in the assay with PC-3 prostate, 64.8% (inactive). Also, the growth in the assay with SK-MEL-5 melanoma was 86.6% (inactive); with LOX IMVI melanoma, 85.2% (inactive); in the assay on SK-MEL-28 melanoma, 97% (inactive); in the assay with SK-MEL-2 melanoma, 71.6% (inactive); in the assay on EKVX NSCLC, 84.9% (inactive); in the assay with SN12C renal, 86.8% (inactive). For the same molecule, the growth was 69.2% (inactive) in the assay on UO-31 renal; 88% (inactive) with TK-10 renal; 88.8% (inactive) with ACHN renal; 74.2% (inactive) with CAKI-1 renal; 84.1% (inactive) in the assay on CCRF-CEM leukemia; 76.4% (inactive) in the assay with MOLT-4 leukemia.

For the molecule `OCC1OC(O)C(O)C(O)C1O` (configuration not stated), the growth was 97.2% (inactive) in the assay with HCT-15 colon; 92.5% (inactive) with HT29 colon; 107% (inactive) with SNB-19 CNS; 113% (inactive) in the assay with U251 CNS; 92.2% (inactive) in the assay on PC-3 prostate; 110% (inactive) with SK-MEL-5 melanoma. For the same molecule, the growth is 117% (inactive) in the assay with UACC-62 melanoma; 100% (inactive) in the assay on LOX IMVI melanoma; 115% (inactive) in the assay on SK-MEL-2 melanoma; 114% (inactive) in the assay on EKVX NSCLC; 103% (inactive) in the assay on SN12C renal; 100% (inactive) in the assay with TK-10 renal. The growth with CAKI-1 renal is 89% (inactive); in the assay with A498 renal it was 105% (inactive); in the assay with CCRF-CEM leukemia, 92.3% (inactive); in the assay on MOLT-4 leukemia, 96.6% (inactive).

Regarding `Nc1ncnc2c1ncn2C1OC(COP(=O)(O)O)C(O)C1O` (configuration not stated), the growth in the assay with HCT-15 colon is 109% (inactive); in the assay with HT29 colon, 114% (inactive); with SNB-75 CNS it was 93.1% (inactive); with SNB-19 CNS it was 103% (inactive); in the assay on U251 CNS, 112% (inactive); with PC-3 prostate it was 101% (inactive). The growth with SK-MEL-5 melanoma was 117% (inactive); with UACC-62 melanoma, 104% (inactive); with SK-MEL-28 melanoma, 119% (inactive); in the assay with SN12C renal it was 99.9% (inactive); in the assay on UO-31 renal, 100% (inactive); with TK-10 renal, 122% (inactive). Moreover, the growth with ACHN renal is 103% (inactive); in the assay with CAKI-1 renal, 106% (inactive); in the assay on CCRF-CEM leukemia it was 105% (inactive); in the assay with MOLT-4 leukemia, 109% (inactive).

In the case of `OC1COC(OCc2ccccc2)C(O)C1O` (configuration not stated), the growth is 98% (inactive) in the assay on HCT-15 colon; 111% (inactive) in the assay with HT29 colon; 90.5% (inactive) in the assay on SNB-75 CNS; 95.4% (inactive) in the assay with U251 CNS; 105% (inactive) in the assay on PC-3 prostate; 101% (inactive) in the assay with SK-MEL-5 melanoma. Further, the growth with UACC-62 melanoma was 106% (inactive); in the assay with SK-MEL-28 melanoma, 104% (inactive); with SK-MEL-2 melanoma it was 99% (inactive); in the assay on SN12C renal it was 99.4% (inactive); in the assay with ACHN renal, 106% (inactive); in the assay with CAKI-1 renal, 105% (inactive). Also, in the assay with MOLT-4 leukemia, the growth is 98.9% (inactive).

Regarding `CC1(C)COC(=S)N1`, the growth with HCT-15 colon is 103% (inactive); with HT29 colon it was 104% (inactive); in the assay on SNB-75 CNS, 87.4% (inactive); in the assay with SNB-19 CNS it was 107% (inactive); with U251 CNS, 101% (inactive); in the assay on PC-3 prostate, 100% (inactive). Further, the growth with SK-MEL-5 melanoma is 112% (inactive); in the assay with UACC-62 melanoma it was 93% (inactive); in the assay with SK-MEL-28 melanoma, 104% (inactive); in the assay on SK-MEL-2 melanoma, 107% (inactive); in the assay on SN12C renal it was 93.5% (inactive); in the assay on UO-31 renal it was 90.7% (inactive). The growth was 101% (inactive) in the assay on TK-10 renal; 97.5% (inactive) with ACHN renal; 95.7% (inactive) with CAKI-1 renal; 108% (inactive) with CCRF-CEM leukemia; 108% (inactive) in the assay on MOLT-4 leukemia.

For the molecule `O=C(O)CCCl`, the growth was 108% (inactive) in the assay on HT29 colon; 97.9% (inactive) with SNB-75 CNS; 104% (inactive) in the assay on SNB-19 CNS; 101% (inactive) with U251 CNS; 96.8% (inactive) in the assay with PC-3 prostate; 99.2% (inactive) with SK-MEL-5 melanoma. In addition, the growth with UACC-62 melanoma was 110% (inactive); with SK-MEL-28 melanoma it was 105% (inactive); in the assay on SK-MEL-2 melanoma it was 123% (inactive); with SN12C renal, 107% (inactive); in the assay with TK-10 renal, 107% (inactive); in the assay on CAKI-1 renal, 102% (inactive). Also, the growth is 93% (inactive) in the assay on CCRF-CEM leukemia and 109% (inactive) in the assay with MOLT-4 leukemia.
